Five molecules from PubChem BioAssay can be followed below.

Test [1] can be described thus: P. berghei load reduction in hepatocytes – cell-based, HepG2, luciferase luminescence, HepG2 viability, primary screen (AID 624349; in the data active = parasite load remaining mostly below about 12%, no sharp cut-off; inactive = mostly above about 10%;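 also: 100% = mean of DMSO negative control wells on the same plate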). As to conditions: P. berghei liver stage in HepG2, luciferase luminescence, concentration not given here; parasite load remaining: stronger effect = lower value; viability: measured here: HepG2 viability without parasites.
Test [2] can be described thus: Wnt pathway potentiators raising nuclear beta-catenin – imaging, WNT3A-conditioned medium, mouse C2C12, NPC library, primary screen (AID 1117326; in the data active = nuclear beta-catenin stimulation mostly above about 4.2%, no sharp cut-off; inactive = mostly below about 10%). Conditions: stronger effect = higher value.
A short description of test [3]: stimulators of insulin release from INS-1E, primary screen, cell-based, 5 mM glucose, NPC library (AID 1117329;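 active = compound raises insulin release from rat beta cells at 5 mM glucose, no numeric limit stated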). As to conditions: rat INS-1E insulin secretion, at 10 µM, stronger effect = higher value.
The nature of test [4]: growth inhibition of GSK3B-pretreated HCT116 cells – cell-based, CellTiter-Glo, 0.2 to 20 µM (AID 1117336;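 active = compounds lowering colon cancer cell viability after pretreatment blocking the GSK3B kinase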). As to conditions: HCT116 viability after GSK3B inhibitor, at 20 µM, stronger effect = higher value. In general terms: ATP-based viability assays read luminescence as a measure of living cells.
Test [5] in a line: inhibition of endothelial tube formation, primary screen, imaging, VEGF stimulated, CD31 staining, tube area, NPC library (AID 1117340;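 active = compound that reduces growth-factor-driven endothelial tube area in a mixed cell culture, no cutoff stated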). Conditions: VEGF-stimulated ADSC/ECFC co-culture, at 10 µM, stronger effect = higher value.
Test [6] in a line: GLP1 release stimulators, primary, NCI-H716, NPC library (AID 1117341;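 active = compound raises GLP1 secretion from the human gut endocrine cells, with no numeric limit stated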). As to conditions: NCI-H716 cells, at 10 µM, stronger effect = higher value.
Test [7] can be described thus: HCT116 colon cancer cell growth inhibition, primary screen, CellTiter-Glo luminescence, NPC library (AID 1117342;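 active = compounds that lower survival of HCT116 colon cancer cells in the luminescence readout, no numeric limit stated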). As to conditions: at 20 µM (top of the series).
A short description of test [8]: reduced SW480 viability measured with CellTiter-Glo, NPC library, primary (AID 1117343;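 active = compounds that lower viability of the colon cancer cells in the luminescence readout, with no numeric limit stated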). As to conditions: CellTiter-Glo luminescence; at 20 µM (top of the series) unless noted.
Test [9] in a line: NPC library primary testing for decreased DLD-1 cell viability via CellTiter-Glo (AID 1117346;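 active = compounds that lower survival of DLD-1 colon cancer cells in the luminescence readout, no cutoff given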). Conditions: DLD-1 viability, CellTiter-Glo luminescence; at 20 µM (top of the series).
Test [10] can be described thus: viability loss with induced miR-34 in A549 – imaging, A549 dox-inducible miR-34, nuclei and caspase counts, primary screen (AID 1347080;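 active = compounds whose cell count with miR-34 switched on is under 0.7 times the count with it off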). As to conditions: A549 miR-34 inducible, Hoechst nuclei count, 48 h.
Test [11] is described as follows: MELAS cybrid and Rieske KO viability enhancers – cell-based, MELAS cybrids, Rieske KO mouse fibroblasts, CellTiter-Glo, primary screen (AID 1508586).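 Also: z relative to plate mean and SD of compound and empty wells.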 As to conditions: low glucose.
The target of test [12] is NAD(+) hydrolase SARM1 (Homo sapiens) (UniProt Q6SZW1). Put plainly: blocking NAD cleavage by SARM1 SAM-TIR – cell lysate, NAD-Glo luminescence (AID 1508614;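 active = compound whose remaining NAD level is above about 45 nM, limit read from the data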;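 also: higher remaining NAD means stronger inhibition of SARM1 NADase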). Conditions: SAM-TIR HEK293T lysate NADase, at 1 µM, stronger effect = higher value.
NAD(+) hydrolase SARM1 (Homo sapiens), sequence (Q6SZW1 whole entry, looked up): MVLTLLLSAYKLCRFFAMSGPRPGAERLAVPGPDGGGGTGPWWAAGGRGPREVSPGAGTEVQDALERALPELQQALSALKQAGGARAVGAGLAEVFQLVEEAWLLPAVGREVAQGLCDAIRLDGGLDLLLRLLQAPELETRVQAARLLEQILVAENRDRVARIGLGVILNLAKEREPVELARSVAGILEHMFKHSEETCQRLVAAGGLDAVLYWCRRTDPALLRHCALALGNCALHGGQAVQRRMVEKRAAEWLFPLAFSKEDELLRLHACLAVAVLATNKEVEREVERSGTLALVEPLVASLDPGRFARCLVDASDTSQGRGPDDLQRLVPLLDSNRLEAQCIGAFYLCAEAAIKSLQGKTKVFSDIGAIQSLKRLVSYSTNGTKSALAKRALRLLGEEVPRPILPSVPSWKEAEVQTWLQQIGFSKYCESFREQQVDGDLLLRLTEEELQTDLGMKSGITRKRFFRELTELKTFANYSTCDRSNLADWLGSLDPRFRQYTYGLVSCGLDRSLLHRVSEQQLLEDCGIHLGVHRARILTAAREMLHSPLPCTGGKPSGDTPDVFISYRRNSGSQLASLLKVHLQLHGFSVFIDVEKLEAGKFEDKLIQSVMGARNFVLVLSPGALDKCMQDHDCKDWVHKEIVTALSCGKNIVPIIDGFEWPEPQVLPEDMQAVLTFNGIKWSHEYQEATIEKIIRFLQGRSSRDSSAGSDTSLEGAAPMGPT
Test [13] is described as follows: galactose survival enhancers in mitochondrial complex I cybrids – cell-based, galactose medium, ATP luminescence, primary screen (AID 1645843;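 active = z-score of at least 1.8 in each of two replicates, scored against plate mean and spread of sample wells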;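 also: positive z means more ATP and so rescue of galactose-driven cybrid death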). Conditions: complex I mutant cybrid cells, 72 h, stronger effect = higher value.
A short description of test [14]: compounds altering viability of human ES cells (AID 493140; call rule not given here;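 also: cells exposed to compounds for four days before counting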). As to conditions: human embryonic stem cell survival screen; stronger effect = higher value.
Setting [15] is: stronger effect = lower value, cell number ratio, induced over uninduced.
The mark [16] stands for this setting: measured here: relative caspase fold change +Dox/-Dox.
The mark [17] stands for this setting: measured here: total cells with miR-34 induction, stronger effect = lower value.
Setting [18] is: measured here: total cells without miR-34 induction.
The mark [19] stands for this setting: MELAS cybrid survival, CellTiter-Glo 48 h, stronger effect = higher value.
The mark [20] stands for this setting: Rieske KO mouse fibroblast survival, CellTiter-Glo 72 h.

Each structure is given as a SMILES string. Where “and” joins values, the source holds several entries; their conditions need not be identical. Equal values may be shown once. Calls of active or inactive are those of the source.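 The calls were made as follows, unless noted: active = mean z-score across replicates of 1.96 or higher in either the MELAS or the Rieske mutant cell line; inactive = the rest.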

Usually viability stands for a read-out of living cells in per cent, often relative to untreated cells. For the molecule `CCN(CC)C(=O)/C(C#N)=C/c1cc(O)c(O)c([N+](=O)[O-])c1`, in [1], the parasite load remaining was 40.1% (inactive). Further, the viability in test [1] was determined as 102%. The nuclear beta-catenin stimulation in test [2] (at 10 µM) was -0.4% (inactive); in [2] (stimulation, at 2 µM), 1.2%. Further, in test [3], the insulin secretion stimulation is 1.5% (inactive). Moreover, in [4], the viability decrease is 36% (inactive). In test [5], the tube area decrease is 61.4% (active). The GLP1 secretion stimulation in [6] was 0% (inactive). Moreover, in [7], the inhibition of viability is 29.2% (inactive). Also, the viability decrease (inhibition) in [8] was 92.4% (active); in test [9] it was 35.8% (inactive). The fold change in test [10] (setting [15]) is 0.873 (inactive); in test [10] (setting [16]), 0.914. Further, the values for the cell count in test [10] (setting [17]) and in test [10] (setting [18]) were 10100 and 11500, respectively. Further, the z-score was -0.387 (inactive) and -1.06 (inactive) in test [11] (setting [19]); -0.365 and -0.513 in test [11] (setting [20]); 0.125 (inactive) in test [13]. Also, in [12], the remaining NAD is 10 nM (inactive).
Consider `CC[N+](C)(CC)CCOC(=O)C1c2ccccc2Oc2ccccc21`, for which the survival in [14] was 18.2 (inactive). Moreover, the parasite load remaining in test [1] is 64.6% (inactive). The viability in test [1] was 67.1%. The nuclear beta-catenin stimulation in [2] (at 10 µM) was -0.9% (inactive); in [2] (stimulation, at 2 µM), 0.8%. In test [3], the insulin secretion stimulation was 2.6% (inactive). In addition, in [4], the viability decrease was -10.2% (inactive). Further, in [5], the tube area decrease was -0.8% (inactive). The GLP1 secretion stimulation in test [6] is -4.5% (inactive). In addition, the inhibition of viability in test [7] is 6% (inactive). Further, the viability decrease (inhibition) in [8] is 1.5% (inactive); in test [9], -6.1% (inactive). Moreover, the fold change in [10] (setting [15]) was 0.995 (inactive); in [10] (setting [16]), 0.614. The cell count was 9340 in [10] (setting [17]) and 9380 in test [10] (setting [18]). Moreover, the z-score was 0.613 (inactive) in test [11] (setting [19]) and 0.177 in [11] (setting [20]).
For the molecule `COCC(=O)Nc1c(I)c(C(=O)NCC(O)CO)c(I)c(C(=O)N(C)CC(O)CO)c1I` (configuration not stated), the survival in test [14] was 1.33 (inactive). Further, in [1], the parasite load remaining was 103% (inactive). For the same molecule, in test [1], the viability was 104%. In addition, the nuclear beta-catenin stimulation was 3% (inactive) in [2] (at 10 µM) and 2.8% in test [2] (stimulation, at 2 µM). Also, the insulin secretion stimulation in test [3] is 3.5% (inactive). Further, the viability decrease in test [4] is -12.6% (inactive). In addition, the tube area decrease in [5] was -13.9% (inactive). Moreover, in [6], the GLP1 secretion stimulation was -1.2% (inactive). Moreover, the inhibition of viability in test [7] is -4.47% (inactive). The viability decrease (inhibition) is -13% (inactive) in test [8] and -7.9% (inactive) in [9]. For the same molecule, the fold change in [10] (setting [15]) was 0.856 (inactive); in test [10] (setting [16]), 1.69. The cell count in test [10] (setting [17]) was found to be 8610; in [10] (setting [18]), 10100. Also, the values for the z-score in test [11] (setting [19]) and in test [11] (setting [20]) were -0.386 (inactive) and -1.03, respectively.
With `C[N+]1(C)CCC(=C(c2ccccc2)c2ccccc2)CC1`, the survival in [14] is 14.4 (inactive). Besides, the parasite load remaining in [1] is 49.5% (inactive) and 80.3% (inactive). In [1], the viability is 48.7% and 94.9%. For the same molecule, the nuclear beta-catenin stimulation in [2] (at 10 µM) is 1.1% (inactive); in [2] (stimulation, at 2 µM), -1.3%. In test [3], the insulin secretion stimulation is 3.5% (inactive). The viability decrease in [4] was -7.5% (inactive). Besides, the tube area decrease in test [5] is 23.2% (inactive). In test [6], the GLP1 secretion stimulation was 0% (inactive). Further, the inhibition of viability in test [7] is 7.97% (inactive). The viability decrease (inhibition) was 40.8% (inactive) in test [8] and -3.1% (inactive) in test [9]. Besides, the fold change was 0.907 (inactive) and 1.1 (inactive) in test [10] (setting [15]); 0.619 and 0.415 in [10] (setting [16]). Further, the cell count was 8340 and 8800 in [10] (setting [17]); 9190 and 7990 in test [10] (setting [18]). The z-score in [11] (setting [19]) is -0.294 (inactive) and -0.951 (inactive); in [11] (setting [20]) it was -0.199 and -0.0737.
As to `O=C(O)CCc1nc2ccccc2[nH]1`, the nuclear beta-catenin stimulation in test [2] (at 10 µM) is 2.8% (inactive); in test [2] (stimulation, at 2 µM), 2.5%. Also, the insulin secretion stimulation in [3] was -1.6% (inactive). The viability decrease in test [4] is 3.65% (inactive). Moreover, the tube area decrease in [5] was -5.8% (inactive). In addition, in test [6], the GLP1 secretion stimulation was 3.5% (inactive). For the same molecule, in [7], the inhibition of viability was -11.8% (inactive). For the same molecule, the results for the viability decrease (inhibition) in test [8] and in test [9] were 106% (active) and 5.2% (inactive), respectively. In addition, the values for the fold change in test [10] (setting [15]) and in test [10] (setting [16]) were 0.93 (inactive) and 1.12, respectively. The results for the cell count in [10] (setting [17]) and in test [10] (setting [18]) were 8680 and 9340, respectively. For the same molecule, in test [12], the remaining NAD is 10 nM (inactive).
